Compound activity from PubChem BioAssay.
Most compounds without a hit are left out; they make up all but 19% or so of the library.
KB-V1 cytotox: KB-V1 MDR subline cytotoxicity; KB-V1 MDR cells viability, CellTiter-Glo, 72 h; Potency, µM (doses to about 46.1 µM), actives largely listed as cytotoxic; AID 1347076; hit rate 3.4% among 400,000; note: nearly all actives have a fitted effect of over 60% in size
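In this primary screen, KB-V1 cells overexpressing P-gp are incubated with library compounds (lowest to highest concentration) for 72 h at 37 degrees C before a luminescent ATP viability read.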
DT40 TDP1 no CPT: qHTS for Inhibitors of human tyrosyl-DNA phosphodiesterase 1 (TDP1): qHTS in cells in absence of CPT; DT40 Tdp1-/- hTDP1 cells, no CPT, ATP luminescence, 48 h; Potency, µM (doses to about 46.2 µM), for inactives: at the top dose activity change, negative = growth inhibition, hits mostly inhibitors; hit rate 15% among 420,000; AID 686978, 2013; note: nearly all actives have a fitted effect of over 55% in size
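Chicken DT40 Tdp1-/- cells complemented with human TDP1, screened without camptothecin (DMSO vehicle only), 400 cells/well. Compounds pin-transferred, cells incubated at 37 °C for at least 48 hr. Growth read as ATP-dependent luminescence (CellTiter-Glo, 30 min at RT).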
TDP1 cell CPT: DT40-hTDP1 cell growth loss with CPT; chicken DT40 Tdp1-/-;hTDP1 cells + 20 nM CPT, ATP luminescence, 48 h; Potency, µM (series often up to 46.2 µM), without a hit: at the top dose activity change, negative = growth inhibition, most hits filed as inhibitors; hit rate 12% among 420,000; AID 686979; note: nearly all actives have a fitted effect of over 55% in size
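Chicken DT40 Tdp1-/- cells stably complemented with human TDP1 were seeded at 400 cells/well in medium containing 20 nM camptothecin, exposed to pin-transferred compounds, and grown at 37 °C for at least 48 hr. Viability was read as ATP luminescence.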
HT1080NT lethal: kills 2HG-producing HT-1080-NT fibrosarcoma cells. HT-1080-NT fibrosarcoma viability, CellTiter-Glo ATP luminescence, 48 h. Potency, µM (series often up to 46.1 µM), inactives show at the top dose activity, negative = less viability, usual class: cytotoxic. hit rate 1.6% among 360,000. AID 686970;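 note: NT is the 2HG producing partner of a matched IDH1 knockdown line; 0% = DMSO-treated cells and -100% = media-only wells without cells; nearly all actives have a fitted effect of over 55% in size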
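HT-1080-NT; 750 cells/well; 5% FBS RPMI; 48 h compound, 37 degrees C; CellTiter-Glo luminescence; curve fitting and curve-class assignment.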
KB-3-1 tox: kills parental KB-3-1 adenocarcinoma cells; Potency, µM (highest dose often 46.1 µM), actives largely listed as cytotoxic; hit rate 1.4% among 400,000; KB-3-1 viability, CellTiter-Glo ATP luminescence, 72 h; note: nearly all actives have a fitted effect of over 60% in size
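Multi-concentration cytotoxicity screen in KB-3-1 cells grown in DMEM lacking phenol red with 10% FBS. After 72 h at 37 °C with compound, ATP-dependent luminescence was recorded.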
HT1080 IDH1KD tx: kills HT-1080 cells with IDH1 knockdown; HT-1080 IDH1 knockdown viability, ATP luminescence, 48 h; Potency, µM (titrated, usually from 46.1 µM), without a hit: top-dose activity, negative = toxicity, usual class: cytotoxic; hit rate 2% among 360,000; AID 686971;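 note: 0% = DMSO wells and -100% = cell-free medium wells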
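HT-1080-IDH1KD cells (IDH1 knocked down), 750/well in RPMI with 5% FBS, treated with compound 48 h at 37 degrees C. Viability by CellTiter-Glo luminescence, normalised to DMSO and no-cell wells; concentration-response curves classed.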
An asterisk follows results filed as active; [ ] = dose if it differs, or a comment. Calls come from the whole dose curve; as a rule, active = well fitted curve in the direction sought with a large enough effect; inconclusive = small, poorly fitted or top-dose-only effect, or another doubt; inactive = no such curve, though single readings can be large; an effect the other way counts as inactive or inconclusive. Unless noted, % is set by controls: 0 for no effect and ±100 for the full control effect; potency is the fitted concentration of half-maximal effect.

Results for CCOC(=O)c1csc(NC(=O)COc2ccc(Cl)cc2Cl)n1 ?
KB-V1 cytotox: 23µM*; DT40 TDP1 no CPT: -29%; TDP1 cell CPT: -14%; HT1080NT lethal: 0%; KB-3-1 tox: inactive; HT1080 IDH1KD tx: -2%

Results for Cc1ccc(CN2c3ccccc3-c3nc(SCC(=O)NCCc4ccccc4)ncc3S2(=O)=O)cc1 ?
KB-V1 cytotox: inactive; DT40 TDP1 no CPT: inconclusive; TDP1 cell CPT: inconclusive; KB-3-1 tox: inactive

What do the screens show for `Cc1ccc(-c2nn(-c3ccccc3)cc2C=C2SC(=S)N(CCS(=O)(=O)O)C2=O)cc1`?
KB-V1 cytotox: inactive; DT40 TDP1 no CPT: inconclusive; TDP1 cell CPT: -23%; HT1080NT lethal: inconclusive; KB-3-1 tox: inconclusive; HT1080 IDH1KD tx: -30%

How did CCCCn1cc(S(=O)(=O)c2ccccc2)c(=O)c2cc(F)c(N3CCN(CCC)CC3)cc21 do in these assays?
KB-V1 cytotox: inconclusive; DT40 TDP1 no CPT: 21µM*; TDP1 cell CPT: inconclusive; KB-3-1 tox: inactive

Results for CCOC(=O)c1sc(NC(=O)c2ccc(S(=O)(=O)N3CCCCCC3)cc2)nc1-c1ccccc1 ?
KB-V1 cytotox: inconclusive; DT40 TDP1 no CPT: 1µM*; TDP1 cell CPT: inconclusive; HT1080NT lethal: -5%; KB-3-1 tox: inconclusive; HT1080 IDH1KD tx: 8%

What do the screens show for `C/C(=N/OCC(=O)NCCCCCCNC(=O)CO/N=C(/C)c1cccs1)c1cccs1`?
KB-V1 cytotox: inconclusive; DT40 TDP1 no CPT: inconclusive; TDP1 cell CPT: inconclusive; HT1080NT lethal: -3%; KB-3-1 tox: inactive; HT1080 IDH1KD tx: -6%

What do the screens show for `COc1ccc(CN2C(=O)C(CC(=O)NCCc3ccccn3)CC(C(=O)N3CCOCC3)=C2C)cc1` (stereo not drawn)?
KB-V1 cytotox: inactive; DT40 TDP1 no CPT: 1%; TDP1 cell CPT: 0%; HT1080NT lethal: 18%; KB-3-1 tox: inactive; HT1080 IDH1KD tx: 23%

How did Cc1ccc(C(CNS(=O)(=O)c2ccc(F)cc2C)N2CCN(C)CC2)cc1 (stereo not drawn) do in these assays?
KB-V1 cytotox: inactive; DT40 TDP1 no CPT: inconclusive; TDP1 cell CPT: 18µM*; HT1080NT lethal: -30%; KB-3-1 tox: inactive; HT1080 IDH1KD tx: -17%

What do the screens show for `Cc1ccc(N2CCN(C(=O)NCc3noc4ccc(C)cc34)CC2)c(C)c1`?
KB-V1 cytotox: inactive; DT40 TDP1 no CPT: inconclusive; TDP1 cell CPT: inconclusive; KB-3-1 tox: inactive

Results for CCOC(=O)c1c(C)oc2nc(C)nc(NCCc3ccc(OCC)cc3)c12 ?
KB-V1 cytotox: inconclusive; DT40 TDP1 no CPT: 5.2µM*; TDP1 cell CPT: 6.5µM*; KB-3-1 tox: inactive

How did Nc1ccc(S(=O)(=O)NNC(=O)C(=O)NNc2ccccc2)cc1 do in these assays?
KB-V1 cytotox: inactive; DT40 TDP1 no CPT: -11%; TDP1 cell CPT: -25%; HT1080NT lethal: 10µM*; KB-3-1 tox: inactive; HT1080 IDH1KD tx: inconclusive

Results for Cn1c2ccccc2c2cnn(CC(=O)N3CCCCC3)c(=O)c21 ?
KB-V1 cytotox: inactive; DT40 TDP1 no CPT: -6%; TDP1 cell CPT: -25%; HT1080NT lethal: 16%; KB-3-1 tox: inactive; HT1080 IDH1KD tx: 4%

How did CCn1c2c(c(=O)n3ncc(C(=O)N4CCN(c5ccc(C(C)=O)cc5)CC4)c13)CN(Cc1ccc(OC)cc1)CC2 do in these assays?
KB-V1 cytotox: inactive; DT40 TDP1 no CPT: 2.6µM*; TDP1 cell CPT: 4.1µM*; KB-3-1 tox: 21µM*

How did Cc1ccc2nc(/C(C#N)=C\c3cc(O)ccc3[N+](=O)[O-])[nH]c2c1 do in these assays?
KB-V1 cytotox: inactive; DT40 TDP1 no CPT: -22%; TDP1 cell CPT: -8%; HT1080NT lethal: -5%; KB-3-1 tox: inactive; HT1080 IDH1KD tx: -24%

Results for CCC[C@@H](CN1CCC[C@H]1CN1C(N)=NC[C@H]1CC(C)C)N1C[C@@H](Cc2ccccc2)N(CCCC2CCCC2)C1=N ?
KB-V1 cytotox: inactive; DT40 TDP1 no CPT: 12µM*; TDP1 cell CPT: 10µM*; HT1080NT lethal: -6%; KB-3-1 tox: inactive; HT1080 IDH1KD tx: -5%

Results for COC(=O)/C(=N/Nc1ccccc1C)Sc1nnc(C(O)c2ccccc2)n1-c1ccccc1 (stereo not drawn) ?
KB-V1 cytotox: inactive; DT40 TDP1 no CPT: 1%; TDP1 cell CPT: -4%; HT1080NT lethal: 2%; KB-3-1 tox: inactive; HT1080 IDH1KD tx: -3%

What do the screens show for `CCC(C)NC(=O)c1c2c(nc3ccccc13)C(=O)N(C1CCCCC1)C2` (stereo not drawn)?
KB-V1 cytotox: inactive; DT40 TDP1 no CPT: -24%; TDP1 cell CPT: -13%; KB-3-1 tox: inactive

What do the screens show for `CCCC(=O)NC(=S)Nc1cccc(Cl)c1N1CCCCC1`?
KB-V1 cytotox: 18µM*; DT40 TDP1 no CPT: inconclusive; TDP1 cell CPT: inconclusive; HT1080NT lethal: 5µM*; KB-3-1 tox: inconclusive; HT1080 IDH1KD tx: 10µM*

Results for CCOC(=O)C(=O)c1c(-c2ccccc2)nc2ccccn12 ?
KB-V1 cytotox: inactive; DT40 TDP1 no CPT: inconclusive; TDP1 cell CPT: inconclusive; HT1080NT lethal: -6%; KB-3-1 tox: inactive; HT1080 IDH1KD tx: -4%

What do the screens show for `Cc1ccccc1NC(=O)c1ccc(CN(c2ccccc2)S(=O)(=O)c2ccccc2)cc1`?
KB-V1 cytotox: 10µM*; DT40 TDP1 no CPT: inconclusive; TDP1 cell CPT: inconclusive; HT1080NT lethal: -9%; KB-3-1 tox: inactive; HT1080 IDH1KD tx: -17%

Results for CN(C)c1ccc(/C=C/c2ccnc3c(-c4ccccc4)cccc23)cc1 ?
KB-V1 cytotox: inconclusive; DT40 TDP1 no CPT: inconclusive; TDP1 cell CPT: 11µM*; KB-3-1 tox: inactive

Results for COc1ccc(OC)c2c(C)cc(N3CCCCCC3)nc12 ?
KB-V1 cytotox: inconclusive; DT40 TDP1 no CPT: 9.2µM*; TDP1 cell CPT: inconclusive; HT1080NT lethal: -7%; KB-3-1 tox: inactive; HT1080 IDH1KD tx: -23%

How did O=C(/C=C/c1ccc(F)cc1)NC(=S)Nc1ccccc1O do in these assays?
KB-V1 cytotox: inactive; DT40 TDP1 no CPT: 18µM*; TDP1 cell CPT: inconclusive; HT1080NT lethal: 8%; KB-3-1 tox: inactive; HT1080 IDH1KD tx: -12%

How did CCCn1nc(C(=O)N2CCN(S(=O)(=O)c3ccc(C)c(C)c3)CC2)c2ccccc2c1=O do in these assays?
KB-V1 cytotox: inactive; DT40 TDP1 no CPT: inconclusive; TDP1 cell CPT: inconclusive; HT1080NT lethal: 3%[9.24 µM]; KB-3-1 tox: inconclusive; HT1080 IDH1KD tx: -11%

What do the screens show for `Cn1c(=O)[nH]c(=O)c2c1nc(Sc1ccccc1)n2CCc1ccccc1`?
KB-V1 cytotox: inactive; DT40 TDP1 no CPT: -23%; TDP1 cell CPT: -19%; HT1080NT lethal: 14%; KB-3-1 tox: inactive; HT1080 IDH1KD tx: 11%

How did C=CCn1c(SCC(=O)Nc2cc(C)on2)nc2ccccc21 do in these assays?
KB-V1 cytotox: inactive; DT40 TDP1 no CPT: -12%; TDP1 cell CPT: -23%; HT1080NT lethal: 9%; KB-3-1 tox: inactive; HT1080 IDH1KD tx: 6%

Results for COc1ccc(C(CNC(=O)Nc2ccc(Cl)cc2)N2CCN(C)CC2)cc1 (stereo not drawn) ?
KB-V1 cytotox: inactive; DT40 TDP1 no CPT: -10%; TDP1 cell CPT: -24%; HT1080NT lethal: inconclusive; KB-3-1 tox: inactive; HT1080 IDH1KD tx: -18%
